Source: PubChem
The full list was thinned out, with hits kept by preference.
Mito fusion act = blocks mitochondrial division or promotes mitochondrial fusion. S. cerevisiae fusion-defective mutant growth rescue, CellTiterGlo 48 h. Potency, µM (doses to about 46.1 µM), most hits filed as activators. 0.23% of 320,000 active. AID 485298; note: nearly all actives have a fitted effect of over 45% in size
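Compounds are tested for their ability to restore growth of mitochondrial fusion-defective yeast strains at non-permissive 37C in YPEG medium over 48 hours. Viability is quantified by luciferase luminescence.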
ASM inhibitor = inhibitors of human secretory acid sphingomyelinase; P17405; placental ASM, HMU-PC fluorogenic substrate, 60 min; Potency, µM (series often up to 57.5 µM), usual class: inhibitors; 0.006% of 340,000 active
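Fluorescence read-out (Ex 386 nm, Em 447 nm) after stopping the reaction at pH 10. Enzyme: ASM from human placenta; substrate HMU-PC0, 9 uM final; 60 min, 37 °C. Compound preincubation 10 min, ambient temperature.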
LDHA block = inhibitors of human lactate dehydrogenase A. P00338. purified LDHA, NADH/diaphorase-resazurin fluorescence; stronger effect = lower value. activity change, % (values are at about 110 or 230 µM). 0.15% of 480,000 active. AID 1347041; in the data active = activity change below about -30%; inconclusive = mostly about -25% to -30%
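Remaining NADH was detected by diaphorase (0.133 mg/mL) converting 37 µM resazurin to fluorescent resorufin, read at 0 and 20 minutes. The preceding 5-minute room-temperature reaction used 2 nM LDHA, 0.2 mM sodium pyruvate and 0.06 mM NADH at pH 7.4.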
ClpP mod = qHTS Assay for Activators of ClpP. ATP-dependent Clp protease proteolytic subunit (Bacillus subtilis (strain 168)), P80244. purified B. subtilis ClpP, FRET peptide cleavage, 20 min. Potency, µM (highest dose often 57.5 µM). 1.9% of 340,000 active. AID 651965, 2013; active = well fitted falling curve with a large enough effect; inconclusive = small, poorly fitted or top-dose-only effect; inactive = no such curve, though single readings can be large or run the other way; note: the source files actives as falling curves though it sought activators and does not explain the sign; nearly all actives have a fitted effect of over 65% in size
Target sequence (P80244 whole entry, looked up): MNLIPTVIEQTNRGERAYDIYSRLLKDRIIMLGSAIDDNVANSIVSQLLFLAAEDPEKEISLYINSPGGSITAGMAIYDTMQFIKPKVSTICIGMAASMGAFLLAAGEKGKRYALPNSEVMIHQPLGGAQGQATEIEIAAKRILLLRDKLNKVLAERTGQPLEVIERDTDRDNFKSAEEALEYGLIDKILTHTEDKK
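Purified B. subtilis ClpP, 10 microg/mL final in Tris/HCl pH8 with KCl, BSA, glycerol and Tween-20, cleaved an Abz/nitrotyrosine-quenched decapeptide. Fluorescence (ex 320, em 430) was read at 0 and 20 min at room temperature. Delta was normalized to 5.8 microM ADEP and DMSO/no-enzyme controls.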
RGS4 inhibitor = inhibitors of human regulator of G protein signaling 4; P49798; Transcreener GDP fluorescence polarization, RGS4-accelerated GTP hydrolysis; Potency, µM (top dose mostly 114 µM), usual class: inhibitors; 0.039% of 390,000 active; AID 504845; note: nearly all actives have a fitted effect of over 75% in size
Target sequence (P49798 whole entry, looked up): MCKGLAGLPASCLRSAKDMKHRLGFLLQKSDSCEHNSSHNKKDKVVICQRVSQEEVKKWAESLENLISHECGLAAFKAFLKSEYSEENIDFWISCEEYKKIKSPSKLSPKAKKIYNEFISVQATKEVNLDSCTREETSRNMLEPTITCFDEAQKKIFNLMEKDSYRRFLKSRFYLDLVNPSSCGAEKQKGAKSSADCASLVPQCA
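MLSMR compounds (23 nl, pin-transferred) preincubated 10 min at room temperature with a 500nM (2x) first reagent, then RGS4 at 900nM (2x) plus Transcreener GDP mix added; fluorescence polarization (620/688 nm) read before and after 90 min at 30 °C.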
IDH1 R132H inh = blocks human mutant IDH1 R132H enzyme. O75874. IDH1-R132H enzyme, NADPH consumption, diaphorase/resazurin fluorescence. Potency, µM (doses to about 76.6 µM), most hits filed as inhibitors. 0.093% of 390,000 active. AID 602179; note: nearly all actives have a fitted effect of over 65% in size
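IDH1-R132H (0.5 ug/mL dispensed) in pH 7.5 Tris buffer was preincubated 30 min with compound, then given a substrate mix of 0.016 mM NADPH and 2 mM alpha-KG for 80 min at room temperature; remaining NADPH was read by diaphorase/resazurin fluorescence.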
Of the large screens only hits and unclear results are named; the others gave an inactive call. Unless noted, calls come from the whole dose curve; as a rule, active = well fitted curve in the direction sought with a large enough effect; inconclusive = small, poorly fitted or top-dose-only effect, or another doubt; inactive = no such curve, though single readings can be large; an effect the other way counts as inactive or inconclusive.

Cc1ccc(NC(=O)C(C)c2cccc(C(=O)c3ccccc3)c2)cc1O (stereo not drawn)	ClpP mod 20µM
Cc1cccc(NC(=O)C(C)C(=O)c2ccccc2)c1 (stereo not drawn)	none
COc1cccc(C2CC(=O)Oc3c2c(=O)n(C)c2ccccc32)c1 (stereo not drawn)	none (no result: Mito fusion act, ASM inhibitor, ClpP mod, RGS4 inhibitor, IDH1 R132H inh)
COc1ccccc1CNC(=O)c1c(N)n(CCCN2CCOCC2)c2nc3ccccc3nc12	ClpP mod inconclusive
Fc1ccc(CNc2ncnc3c2cnn3-c2ccccc2)cc1	ClpP mod 35.5µM
CCCc1[nH]nc2c1C(c1ccccc1C(F)(F)F)C(C#N)=C(N)O2 (stereo not drawn)	none (no result: Mito fusion act, ASM inhibitor, ClpP mod, RGS4 inhibitor, IDH1 R132H inh)
Cc1ccc2nc3sc(C(=O)Nc4c(C)[nH]c(=O)[nH]c4=O)c(N)c3cc2c1	none
CCOC(=O)c1ccc(NC(=O)CC2CCCCC2)cc1	none (no result: Mito fusion act, ASM inhibitor, ClpP mod, RGS4 inhibitor, IDH1 R132H inh)
CCOC(=O)c1c(C)[nH]c(C(=O)NCCc2ccc(Cl)cc2)c1C	none (no result: Mito fusion act, ASM inhibitor, ClpP mod, RGS4 inhibitor, IDH1 R132H inh)
CCCCc1cc(=O)oc2cc(OCc3nn[nH]n3)c(Cl)cc12	ClpP mod 28.2µM
CC12CCC(C(=O)N3CCCc4ccccc43)(CC1=O)C2(C)C (stereo not drawn)	none
Cn1c(=O)c2c(O)c(Cc3ccccc3)c(=O)[nH]c2n(C)c1=O	Mito fusion act 20µM
COc1cc(-c2nc(C(N)=O)c3c(n2)n(-c2cccc(C)c2)c(=O)n3C)cc(OC)c1OC	ClpP mod 22µM (no result: Mito fusion act, ASM inhibitor)
CSc1ccc(CNc2cccc3ccccc23)cc1	ClpP mod 28µM
CCc1ccc(NC(=O)C(=O)c2c(C)[nH]c3ccccc23)cc1	none (no result: Mito fusion act, ASM inhibitor, ClpP mod, RGS4 inhibitor, IDH1 R132H inh)
CCc1ccc(C(=O)c2sc(Nc3cccc(SC)c3)nc2N)cc1	none (no result: Mito fusion act, ASM inhibitor, ClpP mod, RGS4 inhibitor, IDH1 R132H inh)
COc1ccc(-c2cc(NCCc3ccncc3)n3ncnc3n2)cc1	ClpP mod 32µM
CC(OC(=O)c1ccccc1Nc1ccc(SC(F)F)cc1)C(N)=O (stereo not drawn)	Mito fusion act 14.1µM
COc1ccc(-n2c(N)c(C(=O)NCc3ccco3)c3nc4ccccc4nc32)cc1	ClpP mod 32µM
CC(C)OC(=O)/C(C#N)=C\c1ccc(O)c(Br)c1	none (no result: Mito fusion act, ASM inhibitor, ClpP mod, RGS4 inhibitor, IDH1 R132H inh)
COCCn1c(C)cc(C(=O)Cn2cnc3scc(-c4ccc(C)s4)c3c2=O)c1C	none (no result: Mito fusion act, ASM inhibitor, ClpP mod, RGS4 inhibitor, IDH1 R132H inh)
CC(=O)c1cccc(NC(=O)COc2c(C)[nH]ccc2=O)c1	none (no result: Mito fusion act, ASM inhibitor, ClpP mod, RGS4 inhibitor, IDH1 R132H inh)
CCOC(=O)c1sc2nc(CC(=O)OC)nc(NCc3ccc(Cl)cc3)c2c1C	ClpP mod 14µM
COC(=O)c1ccc(C)c(NC(=O)C2CC3CCC2C3)c1 (stereo not drawn)	none (no result: Mito fusion act, ASM inhibitor, ClpP mod, RGS4 inhibitor, IDH1 R132H inh)
Cc1cn([C@H]2C[C@H](N[S+](=O)([O-])Cc3cccc(Cl)c3)[C@@H](CO)O2)c(=O)[nH]c1=O	none (no result: Mito fusion act, ASM inhibitor, ClpP mod, RGS4 inhibitor, IDH1 R132H inh)
NCC(=O)Nc1ccc(Br)cc1	none (no result: ClpP mod)
N#Cc1cc(Oc2ccc(Br)cc2)c(Oc2ccc(Br)cc2)cc1C#N	none (no result: Mito fusion act, ASM inhibitor, ClpP mod, RGS4 inhibitor, IDH1 R132H inh)
Cc1ccc(C)c(Cc2c(C)nc3c(C(=O)N4CCOCC4)cnn3c2C)c1	ClpP mod 28µM
COc1ccc(N2CCN(C(=O)CCc3ccc(S(=O)(=O)NCC(C)C)cc3)CC2)cc1	ClpP mod 25.1µM
Cc1ccc(-n2ncc3c(NCCc4ccccc4)ncnc32)cc1C	ClpP mod 28.2µM (no result: Mito fusion act, ASM inhibitor)
Cc1cccc(C(=O)N/N=C/c2ccc(N(C)C)cc2)c1	none (no result: Mito fusion act, ASM inhibitor, ClpP mod, RGS4 inhibitor, IDH1 R132H inh)
CCc1c(C)c2ccc(OCC(=O)OC)cc2oc1=O	ClpP mod 14µM
O=c1cc2c(nn1Cc1ccc(F)cc1)-c1ccccc1CC2	Mito fusion act 13µM
CC(OC(=O)c1ccccc1-n1cnnn1)C(=O)Nc1ccc(N2CCOCC2)cc1 (stereo not drawn)	none (no result: Mito fusion act, ASM inhibitor, ClpP mod, RGS4 inhibitor, IDH1 R132H inh)
COc1ccccc1NC(=O)Nc1c(NC2CCCCC2)c2ccccc2oc1=O	none (no result: Mito fusion act, ASM inhibitor, ClpP mod, RGS4 inhibitor, IDH1 R132H inh)
O=C1c2ccccc2C(=O)N1CCCc1c[nH]c2ccc(Cl)cc12	Mito fusion act 18µM
Cn1c(=O)c2c(c3ccccc31)OC(=O)CC2c1cccc(Cl)c1 (stereo not drawn)	ClpP mod 11µM (no result: ASM inhibitor)
O=C(Nc1cccc(C(=O)O)c1)/C(=C\c1ccco1)NC(=O)c1ccccc1Cl	none
Cc1cc(NC(=O)CSc2nc3c([nH]c4ccccc43)c(=O)n2-c2cccc(C(F)(F)F)c2)no1	ClpP mod 28µM
COc1cc(/C=C2\SC(=Nc3ccccc3)N(CCc3c[nH]c4ccccc34)C2=O)ccc1OC(C)C(=O)O (stereo not drawn)	RGS4 inhibitor inconclusive, IDH1 R132H inh inconclusive
COc1ccccc1-c1noc(-c2ccc(S(=O)(=O)N3CCOCC3)o2)n1	none (no result: Mito fusion act, ASM inhibitor, ClpP mod, RGS4 inhibitor, IDH1 R132H inh)
CCOC(=O)c1cc2c(=O)n3ccccc3nc2n(CCOC)c1=NC(=O)C(C)(C)C	ClpP mod 17.8µM
O=C(CN1C(=O)c2cccc3cccc(c23)C1=O)N1CCCCCC1	ClpP mod 28µM
Cc1ccc(NC(=O)[C@H](Cc2ccccc2)NC(=O)OC(C)(C)C)cc1	none (no result: Mito fusion act, ASM inhibitor, ClpP mod, RGS4 inhibitor, IDH1 R132H inh)
